The values below come from PubChem BioAssay (Tox21).

Records with an inconclusive call do not appear. Active and inactive are the calls of the source. Calls come from the whole dose curve; as a rule, active = well fitted cell-killing curve with a large enough effect in the repeat runs; inconclusive = weak or mixed curves, or effect the other way; inactive = no such curve, though single readings can be large or run the other way. Non-standard residues stand in square brackets, D forms with d. Residues, ends and D or L forms follow the SMILES beside them. pGlu = O=C1CC[C@@H](C(=O)O)N1; Thz = O=C(O)[C@@H]1CSCN1
% is set by controls: 0 for no effect and ±100 for the full control effect; potency is the fitted concentration of half-maximal effect.

This assay in a line: qHTS assay to identify aromatase inhibitors - cell viability counter screen (AID 743084).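 Note: cells stimulated with testosterone during compound exposure; nearly all actives have a fitted effect of over 55% in size.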 The following applies: MCF-7 aro ERE viability, CellTiter-Fluor, 24 h; series mostly up to 70.3 µM; activity change, negative = cytotoxicity: at the top concentration. On the technique in general: Quantitative high-throughput screening tests each substance at several concentrations.
On to `O=C1CC[C@@H](C(=O)N2CSC[C@H]2C(=O)O)N1` ([pGlu]-[Thz]-OH), for which the “activity change, negative = cytotoxicity” value was 0.426% (inactive).

As for `COc1ccc(CC2c3cc(OC)c(OC)cc3CC[N+]2(C)CCC(=O)OCCCCCOC(=O)CC[N+]2(C)CCc3cc(OC)c(OC)cc3C2Cc2ccc(OC)c(OC)c2)cc1OC` (centres undefined), the “activity change, negative = cytotoxicity” value is -16.9% [at 32.5 µM] (inactive).

On to `CO[C@H]1O[C@@H]2O[C@@]3(C)CC[C@H]4[C@H](C)CC[C@@H]([C@H]1C)[C@@]24OO3`, for which the “activity change, negative = cytotoxicity” value was 2.59% (inactive).

Turning to `CO[C@H]1C[C@@H]2CC[C@@H](C)[C@@](O)(O2)C(=O)C(=O)N2CCCC[C@H]2C(=O)O[C@H]([C@H](C)C[C@@H]2CC[C@@H](OCCO)[C@H](OC)C2)CC(=O)[C@H](C)/C=C(\C)[C@@H](O)[C@@H](OC)C(=O)[C@H](C)C[C@H](C)/C=C/C=C/C=C/1C`, the Potency was 11.9 µM (active).

Consider `COc1ccc(-c2noc(CC(=O)O)c2-c2ccc(OC)cc2)cc1`, for which the “activity change, negative = cytotoxicity” value is 21.5% (inactive).

As for `Nc1ncnc2c1ncn2CCOCP(=O)(O)O`, the “activity change, negative = cytotoxicity” value was 7.74% (inactive).

Consider `CC(=C\c1ccccc1)/C=C1/SC(=S)N(CC(=O)O)C1=O`, for which the “activity change, negative = cytotoxicity” value is -5.57% (inactive).

On to `C[C@H](CCCC(C)(C)O)[C@H]1CC[C@H]2[C@@H]3CC=C4C[C@@H](O)CC[C@]4(C)[C@H]3CC[C@]12C`, for which the “activity change, negative = cytotoxicity” value was 0.956% (inactive).

As to `CO[C@H]1C[C@@H]2CC[C@@H](C)[C@@](O)(O2)C(=O)C(=O)N2CCCC[C@H]2C(=O)O[C@H]([C@H](C)C[C@@H]2CC[C@@H](OC(=O)C(C)(CO)CO)[C@H](OC)C2)CC(=O)[C@H](C)/C=C(\C)[C@@H](O)[C@@H](OC)C(=O)[C@H](C)C[C@H](C)/C=C/C=C/C=C/1C`, the “activity change, negative = cytotoxicity” value is 13.9% (inactive).

Take `O=C1NCCN1c1ncc([N+](=O)[O-])s1`: the “activity change, negative = cytotoxicity” value is -12.8% [at 32.5 µM] (inactive).

In the case of `CN[C@@H]1[C@H](O[C@H]2[C@H](O[C@H]3[C@H](O)[C@@H](O)[C@H](N=C(N)N)[C@@H](O)[C@@H]3N=C(N)N)O[C@@H](C)[C@]2(O)CO)O[C@@H](CO)[C@H](O)[C@H]1O`, the “activity change, negative = cytotoxicity” value was -0.0952% (inactive).

Regarding `CCC(=O)O[C@]1(C(=O)CCl)[C@@H](C)C[C@H]2[C@@H]3C[C@H](F)C4=CC(=O)C=C[C@]4(C)[C@@]3(F)[C@@H](O)C[C@@]21C`, the “activity change, negative = cytotoxicity” value was -6.18% (inactive).

For `NCCCC[C@H](N)C(=O)O`, the “activity change, negative = cytotoxicity” value is -13% (inactive).

In the case of `COc1cc2c(cc1OC)CC(=O)N(CCCN(C)C[C@H]1Cc3cc(OC)c(OC)cc31)CC2`, the “activity change, negative = cytotoxicity” value was 6.3% (inactive).

Consider `CCCCC/C=C\C/C=C\C/C=C\CCCCC(=O)O`, for which the “activity change, negative = cytotoxicity” value was 0.706% (inactive).

With `NC(=O)c1ccc[n+]([C@@H]2O[C@H](COP(=O)([O-])OP(=O)(O)OC[C@H]3O[C@@H](n4cnc5c(N)ncnc54)[C@H](O)[C@@H]3O)[C@@H](O)[C@H]2O)c1`, the “activity change, negative = cytotoxicity” value is 13.8% [at 32.5 µM] (inactive).

On to `C=C1C(=O)O[C@H]2[C@H]1CC/C(C)=C\CC[C@@]1(C)O[C@@H]21`, for which the Potency is 18.8 µM (active).

Consider `C#C[C@]1(O)CC[C@H]2[C@@H]3CCC4=CC(=O)CC[C@@H]4[C@H]3C(=C)C[C@@]21CC`, for which the “activity change, negative = cytotoxicity” value is -0.942% (inactive).

For `CCCOc1ccc2nc(NC(=O)OC)sc2c1`, the “activity change, negative = cytotoxicity” value was -5.96% (inactive).

As to `O=C1CCC(=O)N1CO`, the “activity change, negative = cytotoxicity” value is 8.13% (inactive).

Turning to `Cc1ccc(S(=O)(=O)NC(=O)N[C@@H](C)Cc2ccccc2)cc1`, the “activity change, negative = cytotoxicity” value is 13.5% (inactive).

Consider `C#C[C@]1(O)CC[C@H]2[C@@H]3CCC4=CCCC[C@@H]4[C@H]3C(=C)C[C@@]21CC`, for which the “activity change, negative = cytotoxicity” value was -2.53% (inactive).

Consider `COc1cc(C)c(/C=C/C(C)=C/C=C/C(C)=C/C(=O)O)c(C)c1C`, for which the “activity change, negative = cytotoxicity” value was 1.66% (inactive).

For `CC1=C(/C=C/C(C)=C/C=C/C(C)=C/C(=O)Oc2c(C)c(C)c3c(c2C)CC[C@@](C)(CCC[C@H](C)CCC[C@H](C)CCCC(C)C)O3)C(C)(C)CCC1`, the “activity change, negative = cytotoxicity” value is -3.81% (inactive).
